According to PubChem BioAssay:
The source made the active and inactive calls.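 How the source made its calls, unless noted: active means inhibition above 20% together with a positive visual image hit; inconclusive means visual image hit but inhibition not above 20%; inactive means no visual image hit.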

Columns and labels:
[1] = inhibitors of TNFa-induced NFkB p65 translocation, primary screen, imaging, HUVEC, MLSMR starter and 10KST1 sets (AID 438); conditions: HUVEC TNFa-induced p65 nuclear translocation; cell count: measured here: nuclei count (cytotoxicity indicator), at 2.08 µM; inhibition: at 2 µM, stronger effect = higher value, 0% TNFa-plus-vehicle, 100% no-TNFa wells;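 further: compound added about 3h40 before a 20 min TNFalpha stimulation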;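 on inhibition: signal is the nuclear over cytoplasmic p65 intensity ratio per well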
[2] = inhibitors of mutant huntingtin aggregation, primary screen, imaging, exon1htt(103Q)mCFP cells, high-content imaging (AID 483;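 active means visual image review flags a hit and inhibition of aggregation exceeds 20%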;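 further: compound exposure lasted 3 days before fixation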;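 on nuclei count: percent of the per-plate median nuclei count of sample wells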); conditions: exon1htt(103Q)mCFP cell line, aggregate imaging, at 2 µM; inhibition of aggregation: stronger effect = higher value; nuclei count: measured here: cell count, toxicity
[3] = inhibitors of E-selectin induction by TNFa, primary screen, imaging, HUVEC, immunofluorescence, MLSMR starter and 10KST1 sets (AID 487;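 active means visually confirmed hit in the image check and inhibition above 20%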;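 on inhibition: signal is fraction of cell area covered by stained E-selectin grains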;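 on nuclei count: 100% = median nuclei count of all wells on the same plate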); conditions: HUVEC TNFalpha-induced E-selectin immunofluorescence imaging, at 2 µM; inhibition: stronger effect = higher value; nuclei count: measured here: cell number, toxicity
[4] = target: Voltage-gated potassium channel subunit beta-2 (Rattus norvegicus) (UniProt P62483); test: KvBeta enzyme negative modulators, primary screen, biochemical, NADPH fluorescence (AID 622;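 active means fluorescence slope higher than the sample average by over 3 SD, cut at about -0.22 in these data, passing the limit was not always enough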;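 further: slope of raw intensity against log time taken from 70 to 1610 s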); conditions: recombinant KvBeta, 4-cyanobenzaldehyde reduction, at 10 µM, stronger effect = higher value
[5] = target: Voltage-gated potassium channel subunit beta-2 (Rattus norvegicus) (UniProt P62483); test: KvBeta positive modulators, primary screen, biochemical, NADPH fluorescence (AID 623;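 active means NADPH fluorescence slope more negative than the mean of all samples by about 3 SD, 99.7% confidence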;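 further: fluorescence intensity change per second fitted from 20 to 320 s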); conditions: Recombinant KvBeta, NADPH fluorescence decrease slope, 10 min; at 10 µM; stronger effect = lower value
[6] = target: Alpha-2C adrenergic receptor (Homo sapiens) (UniProt P18825); test: modulators of alpha2C/GIRK thallium flux, primary screen, cell-based, HEK293 alpha2C/GIRK1/2 (AID 624;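 active means fluorescence slope after compound addition differing from the mean of all screened samples at 99.7% confidence, in either direction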;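 further: slope of fluorescence ratio to pre-addition baseline per second over 15 to 24 s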); conditions: thallium flux BTC fluorescence, at 10 µM, actives lie on both sides
[7] = inhibitors of Sendai virus-induced IRF3 signaling, primary screen, TLR/RLR signaling modifier project, cell-based, Sendai virus stimulus, luciferase, 10K MLSCN set (AID 602276;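 active means inhibition at or above 50% at 10 µM; inactive means inhibition below 50%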;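 further: firefly luciferase from ISG56 promoter only with Renilla not read in this screen; 0% = Sendai virus plus DMSO and 100% = medium plus DMSO without virus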); conditions: HEK293 RL24 IRF3 luciferase reporter, at 10 µM, stronger effect = higher value
[8] = inhibitors of poly I:C-induced TLR3 signaling, primary screen, cell-based, poly I:C stimulus, luciferase, 10K MLSCN set (AID 602277;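 active means inhibition of the reporter signal at or above 50%; inactive means inhibition below 50%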); conditions: HEK293-TLR3 RL24 IRF3 luciferase reporter, at 10 µM, stronger effect = higher value

Sequence of Voltage-gated potassium channel subunit beta-2 (Rattus norvegicus) (P62483 whole entry, looked up): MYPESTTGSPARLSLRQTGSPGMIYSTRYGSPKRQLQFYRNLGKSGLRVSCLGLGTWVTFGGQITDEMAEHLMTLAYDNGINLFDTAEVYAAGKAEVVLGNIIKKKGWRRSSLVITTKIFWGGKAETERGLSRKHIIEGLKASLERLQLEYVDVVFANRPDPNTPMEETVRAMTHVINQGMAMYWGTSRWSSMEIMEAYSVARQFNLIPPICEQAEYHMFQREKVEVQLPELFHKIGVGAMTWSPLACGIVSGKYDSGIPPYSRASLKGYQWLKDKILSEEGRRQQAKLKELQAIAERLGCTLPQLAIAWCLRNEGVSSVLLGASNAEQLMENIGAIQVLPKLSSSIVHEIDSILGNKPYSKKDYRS
Sequence of Alpha-2C adrenergic receptor (Homo sapiens) (P18825 whole entry, looked up): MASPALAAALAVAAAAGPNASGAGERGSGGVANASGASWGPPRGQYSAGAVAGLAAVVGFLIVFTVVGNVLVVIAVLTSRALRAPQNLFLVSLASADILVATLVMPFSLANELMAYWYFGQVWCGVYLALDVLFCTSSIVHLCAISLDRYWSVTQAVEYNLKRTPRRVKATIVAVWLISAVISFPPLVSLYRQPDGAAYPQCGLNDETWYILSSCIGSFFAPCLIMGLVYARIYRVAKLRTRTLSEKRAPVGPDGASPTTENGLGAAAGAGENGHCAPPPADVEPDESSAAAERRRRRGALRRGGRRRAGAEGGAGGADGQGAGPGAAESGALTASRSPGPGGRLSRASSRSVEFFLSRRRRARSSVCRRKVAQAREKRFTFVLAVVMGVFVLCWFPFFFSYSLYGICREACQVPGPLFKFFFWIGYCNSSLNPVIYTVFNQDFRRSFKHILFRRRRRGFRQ

| Compound | cell count [1] | inhibition [1] | inhibition of aggregation [2] | nuclei count [2] [%] | inhibition [3] | nuclei count [3] [%] | fluorescence slope [4] | NADPH fluorescence slope [5] | slope [6] | inhibition [7] | inhibition [8] |
| --- | --- | --- | --- | --- | --- | --- | --- | --- | --- | --- | --- |
| CC1Cc2ccccc2N1C(=O)C12CCC(C)(C(=O)C1)C2(C)C (stereo not given) | 387 | -1.6% (inactive) | -6.9% (inactive) | 99.5 | -141% (inactive) | 116 | -0.544 (inactive) | -7.5e-05 (inactive) | 0.00468 (inactive) | -4.72% (inactive) | 1.25% (inactive) |
| O=C(NCCCCNC(=O)c1c(F)c(F)c(F)c(F)c1F)c1c(F)c(F)c(F)c(F)c1F | 778 | 1% (inactive) | 10.7% (inactive) | 104 | -48.4% (inactive) | 110 | -0.308 (inactive) | 3.6e-05 (inactive) | 0.00647 (inactive) | 12.8% (inactive) | 20% (inactive) |
| O=C(Cn1nnc(-c2cc(Cl)ccc2-n2cnnn2)n1)N1CCCc2ccccc21 | 574 | -2.1% (inactive) | -3.1% (inactive) | 97.2 | -13.8% (inactive) | 105 | -0.425 (inactive) | -0.000127 (inactive) | 0.00585 (inactive) | 17.3% (inactive) | 23.2% (inactive) |
| O=C(c1ccc(Cl)s1)N1CCN(c2nc3ccccc3s2)CC1 | 721 | -17.3% (inactive) | -16.4% (inactive) | 104 | -31.6% (inactive) | 107 | -0.392 (inactive) | 2e-05 (inactive) | 0.00557 (inactive) | 8.1% (inactive) | 6.32% (inactive) |
| COc1ccccc1NC(=O)N1CCN(c2ccccc2F)CC1 | 209 | 2.5% (inactive) | -10.6% (inactive) | 99.1 | -100% (inactive) | 102 | -0.388 (inactive) | -3.6e-05 (inactive) | 0.00564 (inactive) | 11.9% (inactive) | -4.11% (inactive) |
| Oc1ccc2cccnc2c1 | 719 | -12.9% (inactive) | -15.8% (inactive) | 100 | -44.3% (inactive) | 118 | -0.12 (active) | 2.2e-05 (inactive) | 0.00432 (inactive) | -2.36% (inactive) | 0.747% (inactive) |
| O=C(NC12CC3CC(CC(C3)C1)C2)c1cncc(O)c1 | 708 | 13.5% (inactive) | -6.2% (inactive) | 102 | -200% (inactive) | 128 | -0.608 (inactive) | 5e-06 (inactive) | 0.0069 (inactive) | 7.2% (inactive) | 26.8% (inactive) |
| COc1ccc(Oc2c(C)oc3cc(OC(=O)N4CCOCC4)ccc3c2=O)cc1 | 770 | -4.9% (inactive) | 11.1% (inactive) | 95.2 | -28.1% (inactive) | 112 | -0.402 (inactive) | 2.6e-05 (inactive) | 0.00567 (inactive) | 3.22% (inactive) | -6.73% (inactive) |
| N#CCCn1ccc(NC(=O)c2ccc(Cl)cc2)n1 | 444 | -6.3% (inactive) | 13.4% (inactive) | 100 | -23% (inactive) | 131 | -0.477 (inactive) | -6.3e-05 (inactive) | 0.00607 (inactive) | -18.1% (inactive) | -11.6% (inactive) |
| CCOC(=O)c1c(NC(=O)c2cccs2)sc(C)c1C | 396 | -6% (inactive) | -20% (inactive) | 102 | -107% (inactive) | 125 | -0.307 (inactive) | 1.4e-05 (inactive) | 0.00436 (inactive) | 12.5% (inactive) | 2.83% (inactive) |
| CCOC(=O)N1CCC(NC(=O)c2cc(C(=O)NC3CCCC3)ccc2CO)CC1 | 467 | 0.8% (inactive) | 14.4% (inactive) | 58.4 | -14.1% (inactive) | 106 | -0.535 (inactive) | -5.1e-05 (inactive) | 0.00598 (inactive) | 11.2% (inactive) | 32% (inactive) |
| O=C(Nc1ccon1)c1csc2c1CCCC2 | 332 | 1.2% (inactive) | -60% (inactive) | 104 | -52.8% (inactive) | 107 | -0.396 (inactive) | -5.9e-05 (inactive) | 0.00515 (inactive) | -0.246% (inactive) | 11.9% (inactive) |
| C=CCn1c(SCC(=O)C(C)(C)C)nnc1-c1ccccn1 | 583 | -3.4% (inactive) | 16.4% (inactive) | 83.3 | 9.2% (inactive) | 90.9 | -0.291 (inactive) | -5.6e-05 (inactive) | 0.00526 (inactive) | 12.5% (inactive) | 18.5% (inactive) |
| CCOc1ccc(N(CC(=O)NCc2ccco2)S(=O)(=O)c2ccc(OC)c(OC)c2)cc1 | 429 | 3.5% (inactive) | -2.6% (inactive) | 110 | -45.5% (inactive) | 110 | -0.409 (inactive) | 4.2e-05 (inactive) | 0.0072 (inactive) | 3.08% (inactive) | 30.5% (inactive) |
| CCOc1ccccc1CN(Cc1ccco1)S(=O)(=O)c1ccc(-n2cnnn2)c(OC)c1 | 439 | 5.7% (inactive) | 13.2% (inactive) | 99.8 | 4.1% (inactive) | 113 | -0.519 (inactive) | -1.2e-05 (inactive) | 0.00748 (inactive) | -53.6% (inactive) | 63.3% (active) |
